The supplement of paper PMC4100887
Structures can show the parent of a compound that is named as a salt. ± gives the standard deviation of the averaged measurements.

Assays:
[1] = system: IMR-90; experiment: relative cell viability (ATPlite) vs untreated control (fraction); higher = less toxic; details: 1 µM; 72 h
[2] = system: K562; experiment: as above; details: 1 µM; 72 h
[3] = system: K562; experiment: relative cell viability (ATPlite) vs untreated control, with imatinib (fraction); higher = less toxic; details: 1 µM; 72 h; imatinib 0.125 µM

Structure (SMILES)	relative cell viability [1]	relative cell viability [2]	relative cell viability [3]
O=C(c1ccc(Nc2nccc(-c3cc4ccccc4s3)n2)cc1)N1CCC(N2CCCC2)CC1 [IKK Inhibitor VII]	0.972 ± 0.066	0.773 ± 0.022	0.632 ± 0.031
CCN(CC)CCNC(=O)c1c(C)[nH]c(/C=C2\C(=O)Nc3ccc(Cl)cc32)c1C	0.92 ± 0.082	0.909 ± 0.062	0.799 ± 0.052
COc1ccc(-c2cnc3c(-c4ccsc4)cnn3c2)cc1 [VEGF Receptor 2 Kinase Inhibitor IV]	0.993 ± 0.1	0.893 ± 0.072	0.726 ± 0.067
Nc1ccc(-c2cccc3c(=O)cc(N4CCOCC4)oc23)cc1	0.822 ± 0.13	0.79 ± 0.094	0.627 ± 0.056
CC(C)(C)c1nc2c3cc[nH]c(=O)c3c3cc(F)ccc3c2[nH]1 [JAK Inhibitor I]	1.01 ± 0.045	0.796 ± 0.072	0.72 ± 0.035
Cn1c2ccccc2c2c3c(c4c5ccccc5n(CCC#N)c4c21)CNC3=O	1.03 ± 0.093	0.854 ± 0.1	0.739 ± 0.048
Cc1ccc(NC2=CC(=O)c3sc(C)nc3C2=O)cc1 [Cdk4 Inhibitor III]	0.997 ± 0.032	0.782 ± 0.1	0.685 ± 0.14
NC(=O)c1ccc2nc(-c3ccc(Oc4ccc(Cl)cc4)cc3)[nH]c2c1 [Chk2 Inhibitor II]	1.05 ± 0.097	0.778 ± 0.061	0.681 ± 0.027
COc1ccc2nc3n[nH]c(C)c3c(NCCOCCO)c2c1	1 ± 0.077	1.02 ± 0.064	0.843 ± 0.066
CCCCCCCCCCCCCCCCn1cc[n+](Cc2ccccc2)c1C [eEF-2 Kinase Inhibitor, NH125]	0.948 ± 0.11	0.506 ± 0.092	0.401 ± 0.1
O=c1c(O)c(-c2ccc(O)c(O)c2)oc2cc(O)c(O)c(O)c12 [Quercetagetin]	0.88 ± 0.16	0.799 ± 0.086	0.64 ± 0.025
CSc1nc(-c2ccnc(NC(C)c3ccccc3)c2)c(-c2ccc(F)cc2)[nH]1 (centres undefined) [p38 MAP Kinase Inhibitor III]	1.03 ± 0.072	0.909 ± 0.024	0.735 ± 0.038
COc1cc(Nc2ncc3ccn(-c4cccc(CCC#N)c4)c3n2)cc(OC)c1OC [Keratinocyte Differentiation Inducer]	1.02 ± 0.058	0.173 ± 0.21	0.459 ± 0.35
CC(C)n1cnc2c(NCc3ccccc3O)nc(NCCCO)nc21 [Cdk Inhibitor, p35]	1.04 ± 0.054	0.855 ± 0.056	0.779 ± 0.03
O=C(Nc1cc(Cl)cc2c1[nH]c1cnccc12)c1cccnc1 [IKK Inhibitor X]	0.946 ± 0.061	0.896 ± 0.069	0.804 ± 0.023
O=C(Nc1ccc(-c2cn[nH]c2)cc1)C1COc2ccccc2O1 (centres undefined) [Rho Kinase Inhibitor V]	1.09 ± 0.066	0.824 ± 0.075	0.687 ± 0.028
CC[n+]1c(/C=C/N(C)c2ccccc2)n(-c2ccccc2)c2ccc(-c3nc4ccccc4s3)cc21 [Akt Inhibitor IV]	0.924 ± 0.1	0.169 ± 0.082	0.0639 ± 0.02
CN(C)CCCn1cc(C2=C(c3c[nH]c4ccccc34)C(=O)NC2=O)c2ccccc21 [Bisindolylmaleimide I]	0.895 ± 0.12	0.169 ± 0.052	0.137 ± 0.042
CC(C)[C@H](CO)Nc1nc(Nc2cc(N)cc(Cl)c2)c2ncn(C(C)C)c2n1 [Aminopurvalanol A]	0.837 ± 0.084	0.916 ± 0.037	0.796 ± 0.025
Cc1cc(C=C2C(=O)C=CC2=O)cc(C)c1O	0.928 ± 0.045	0.736 ± 0.16	0.595 ± 0.12
O=C(Nc1cc(C(F)(F)F)cc(C(F)(F)F)c1)c1cc(Cl)ccc1O [IKK-2 Inhibitor V]	0.878 ± 0.28	0.505 ± 0.03	0.477 ± 0.011
COc1cc2ncnc(Nc3cccc(O)c3)c2cc1OC [WHI-P180, Hydrochloride]	0.912 ± 0.092	0.747 ± 0.073	0.366 ± 0.045
COc1cc2ncc(-c3ccccc3)nc2cc1OC	1.1 ± 0.066	0.888 ± 0.083	0.76 ± 0.045
O=C(Nc1cccc(Nc2nccc(Nc3cccc(C(F)(F)F)c3)n2)c1)C1CC1 [Aurora Kinase Inhibitor III]	0.892 ± 0.074	0.892 ± 0.044	0.755 ± 0.05
CCCCc1c(-c2ccc(O)cc2)[nH]c2nccnc12 [Aloisine A, RP107]	0.913 ± 0.06	0.884 ± 0.048	0.77 ± 0.032
O=C(c1ccccc1)c1ccc(N2CCOCC2)cc1O [DNA-PK Inhibitor V]	1.01 ± 0.094	0.878 ± 0.066	0.756 ± 0.03
CO[C@H]1C[C@@H]2CC[C@@H](C)[C@@](O)(O2)C(=O)C(=O)N2CCCC[C@H]2C(=O)O[C@H]([C@H](C)C[C@@H]2CC[C@@H](O)[C@H](OC)C2)CC(=O)[C@H](C)/C=C(\C)[C@@H](O)[C@@H](OC)C(=O)[C@H](C)C[C@H](C)/C=C/C=C/C=C/1C [Rapamycin]	0.598 ± 0.075	0.585 ± 0.032	0.481 ± 0.036
O=[N+]([O-])c1ccc(-c2nc(-c3ccc(F)cc3)c(-c3ccncc3)[nH]2)cc1	1.05 ± 0.089	0.774 ± 0.031	0.693 ± 0.039
